Test results from PubChem BioAssay.
Records with an inconclusive call do not appear. The source made the active and inactive calls.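 How the source made its calls, unless noted: active means normalized viability below 100% at a tested concentration; inactive means the rest.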

Assays:
[1] = viability loss in pontine glioma line – cell-based, SU-DIPG-XVII, MIPE5.0, CellTiter-Glo, qHTS, dose response (AID 1347060; cut-off not given, nearly all actives have AC50 up to about 26 µM;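 on AC50: cells exposed to compound for 48 hours before viability readout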); details: CellTiter-Glo ATP luminescence
[2] = viability loss in pontine glioma line – cell-based, SU-DIPG-XIII, MIPE4.0, CellTiter-Glo, qHTS, dose response (AID 1347061; cut-off not given, nearly all actives have AC50 up to about 37 µM;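 further: cells exposed to compound for 48 hours before readout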); details: CellTiter-Glo ATP luminescence
[3] = viability loss in pontine glioma line – cell-based, JHH-DIPG-1, MIPE4.0, CellTiter-Glo, qHTS, dose response (AID 1347062; cut-off not given, nearly all actives have AC50 up to about 27 µM;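 on AC50: cells exposed to compound for two days before readout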); details: JHH-DIPG-1 viability, CellTiter-Glo ATP luminescence
[4] = viability loss in pontine glioma line – cell-based, SU-DIPG-IV, MIPE4.0, CellTiter-Glo, qHTS, dose response (AID 1347063; cut-off not given, nearly all actives have AC50 up to about 30 µM;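 further: compound exposure lasted 48 hours before the viability readout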); details: CellTiter-Glo ATP luminescence
[5] = viability loss in pontine glioma line – cell-based, SU-DIPG-XIII, MIPE5.0, CellTiter-Glo, qHTS, dose response (AID 1347064; cut-off not given, nearly all actives have AC50 up to about 23 µM;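 on AC50: cells exposed to compound for 48 hours before the viability read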); details: CellTiter-Glo ATP luminescence
[6] = viability loss in pontine glioma line – cell-based, SU-DIPG-XXV, MIPE5.0, CellTiter-Glo, qHTS, dose response (AID 1347065; cut-off not given, nearly all actives have AC50 up to about 26 µM;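 further: cells exposed to compound for 48 hours before ATP readout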); details: CellTiter-Glo ATP luminescence
[7] = growth inhibition of DIPG cells – cell-based, MIPE4.0 library, CellTiter-Glo luminescence, qHTS (AID 1347066; cut-off not given, nearly all actives have AC50 up to about 30 µM;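 further: cells exposed to compound for 48 hours before readout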); details: SU-DIPG-VI viability, CellTiter-Glo ATP luminescence
[8] = JHH-DIPG-1 glioma cell viability, MIPE5.0 library, CellTiter-Glo luminescence, qHTS (AID 1347067; cut-off not given, nearly all actives have AC50 up to about 26 µM;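 further: cells exposed to compound for 48 hours before readout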); details: JHH-DIPG-1 glioma viability, CellTiter-Glo ATP luminescence
[9] = growth inhibition of DIPG cells – cell-based, MIPE5.0 library, qHTS (AID 1347068; cut-off not given, nearly all actives have IC50 up to about 30 µM;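 on IC50: cells exposed to compound for 48 hours before viability readout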); details: SU-DIPG-XXV viability
[10] = viability loss with induced miR-34 in A549 – imaging, A549 dox-inducible miR-34, nuclei and caspase counts, primary screen (AID 1347080;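 active means compounds whose cell count with miR-34 switched on is under 0.7 times the count with it off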); details: A549 miR-34 inducible, Hoechst nuclei count, 48 h
[11] = compounds altering HSF1 focus formation in cells – imaging, Selleck Cancer Library (AID 1347162; in the data active means plate-normalised HSF1 focus index below about 0.46); details: human cells, HSF1 nuclear foci imaging, at 10 µM; SSMD: measured here: HSF1 foci SSMD mean; cell count: measured here: cell number; plate-normalised HSF1 focus index: stronger effect = lower value
[12] = MELAS cybrid and Rieske KO viability enhancers – cell-based, MELAS cybrids, Rieske KO mouse fibroblasts, CellTiter-Glo, primary screen (AID 1508586;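 active means mean z-score across replicates of 1.96 or higher in either the MELAS or the Rieske mutant cell line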;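 further: z relative to plate mean and SD of compound and empty wells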); details: low glucose
[13] = drug combination growth inhibition, ovarian cancer – cell-based, oncology-focused library, rucaparib conditional, profiling panel (AID 1508598); details: patient-derived ovarian cancer cells, CellTiter-Glo viability, 144 h, stronger effect = lower value
[14] = stronger effect = lower value, cell number ratio, induced over uninduced
[15] = measured here: relative caspase fold change +Dox/-Dox
[16] = measured here: total cells with miR-34 induction, stronger effect = lower value
[17] = measured here: total cells without miR-34 induction
[18] = MELAS cybrid survival, CellTiter-Glo 48 h, stronger effect = higher value
[19] = Rieske KO mouse fibroblast survival, CellTiter-Glo 72 h

COc1ncc(-c2ccc3nccc(-c4ccnnc4)c3c2)cc1NS(=O)(=O)c1ccc(F)cc1F
-2.62: z-score [12, 19]
inactive: fold change [10, 14] 1.04 | plate-normalised HSF1 focus index [11] 0.907 | z-score [12, 18] 1.15 | viability ([13]; at 0.000305 µM, OCI-C5x cells, with rucaparib 10 µM, 100% = cells with rucaparib alone) 107% | viability ([13]; at 0.000305 µM, OCI-C5x cells, without rucaparib) 105%
-1.81: SSMD [11]
1270: cell count [10, 16]
6380: cell count [11]
active: AC50 [1] 0.0263 µM | AC50 [2] 0.0469 µM | AC50 [3] 1.66 µM | AC50 [4] 0.0105 µM | AC50 [5] 0.0468 µM | AC50 [6] 0.0166 µM | AC50 [7] 0.0332 µM | AC50 [8] 0.0934 µM | IC50 [9] 0.105 µM | viability ([13]; at 0.000305 µM, OCI-P5x cells, with rucaparib 20 µM, 100% = cells with rucaparib alone) 86.7% | viability ([13]; at 0.000305 µM, OCI-P5x cells, without rucaparib) 84.8% | viability ([13]; at 0.00122 µM, OCI-C5x cells, with rucaparib 10 µM, 100% = cells with rucaparib alone) 84.7% | viability ([13]; at 0.00122 µM, OCI-C5x cells, without rucaparib) 89.8% | viability ([13]; at 0.00122 µM, OCI-P5x cells, with rucaparib 20 µM, 100% = cells with rucaparib alone) 67.8% | viability ([13]; at 0.00122 µM, OCI-P5x cells, without rucaparib) 69.1% | viability ([13]; at 0.00488 µM, OCI-C5x cells, with rucaparib 10 µM, 100% = cells with rucaparib alone) 62.5% | viability ([13]; at 0.00488 µM, OCI-C5x cells, without rucaparib) 53.2% | viability ([13]; at 0.00488 µM, OCI-P5x cells, with rucaparib 20 µM, 100% = cells with rucaparib alone) 43.9% | viability ([13]; at 0.00488 µM, OCI-P5x cells, without rucaparib) 46.3% | viability ([13]; at 0.0195 µM, OCI-C5x cells, with rucaparib 10 µM, 100% = cells with rucaparib alone) 39.4% | viability ([13]; at 0.0195 µM, OCI-C5x cells, without rucaparib) 37.6% | viability ([13]; at 0.0195 µM, OCI-P5x cells, with rucaparib 20 µM, 100% = cells with rucaparib alone) 31.6% | viability ([13]; at 0.0195 µM, OCI-P5x cells, without rucaparib) 27% | viability ([13]; at 0.0781 µM, OCI-C5x cells, with rucaparib 10 µM, 100% = cells with rucaparib alone) 32.8% | viability ([13]; at 0.0781 µM, OCI-C5x cells, without rucaparib) 30.6% | viability ([13]; at 0.0781 µM, OCI-P5x cells, with rucaparib 20 µM, 100% = cells with rucaparib alone) 24.3% | viability ([13]; at 0.0781 µM, OCI-P5x cells, without rucaparib) 17.1% | viability ([13]; at 0.313 µM, OCI-C5x cells, with rucaparib 10 µM, 100% = cells with rucaparib alone) 23.7% | viability ([13]; at 0.313 µM, OCI-C5x cells, without rucaparib) 23.6% | viability ([13]; at 0.313 µM, OCI-P5x cells, with rucaparib 20 µM, 100% = cells with rucaparib alone) 17.6% | viability ([13]; at 0.313 µM, OCI-P5x cells, without rucaparib) 11% | viability ([13]; at 1.25 µM, OCI-C5x cells, with rucaparib 10 µM, 100% = cells with rucaparib alone) 23.9% | viability ([13]; at 1.25 µM, OCI-C5x cells, without rucaparib) 23.5% | viability ([13]; at 1.25 µM, OCI-P5x cells, with rucaparib 20 µM, 100% = cells with rucaparib alone) 13.9% | viability ([13]; at 1.25 µM, OCI-P5x cells, without rucaparib) 8.06% | viability ([13]; at 5 µM, OCI-C5x cells, with rucaparib 10 µM, 100% = cells with rucaparib alone) 10.5% | viability ([13]; at 5 µM, OCI-C5x cells, without rucaparib) 9.68% | viability ([13]; at 5 µM, OCI-P5x cells, with rucaparib 20 µM, 100% = cells with rucaparib alone) 2.14% | viability ([13]; at 5 µM, OCI-P5x cells, without rucaparib) 1.41%
0.656: fold change [10, 15]
1220: cell count [10, 17]

NC(=O)c1ccc(N(C(N)=O)c2c(F)cccc2F)nc1-c1ccc(F)cc1F
9290: cell count [10, 16]
inactive: outcome [1] | outcome [2] | outcome [3] | outcome [4] | outcome [5] | outcome [6] | outcome [7] | outcome [8] | outcome [9] | fold change [10, 14] 0.9 | z-score [12, 18] -0.391
-0.467: z-score [12, 19]
10300: cell count [10, 17]
0.736: fold change [10, 15]

Cc1cnc(Nc2ccc(N3CCN(C)CC3)cc2)nc1Nc1cccc(S(=O)(=O)NC(C)(C)C)c1
0.413: fold change [10, 15]
1880: cell count [10, 17]
active: AC50 [1] 2.95 µM | AC50 [2] 5.9 µM | AC50 [3] 5.9 µM | AC50 [4] 6.62 µM | AC50 [5] 2.95 µM | AC50 [6] 1.86 µM | AC50 [7] 14.8 µM | AC50 [8] 2.95 µM | IC50 [9] 4.68 µM
inactive: fold change [10, 14] 1.22 | z-score [12, 18] 1.59
2300: cell count [10, 16]
-3.35: z-score [12, 19]
